Source: PubChem BioAssay (National Center for Advancing Translational Sciences (NCATS))
TrxR1 inh: inhibitors of rat thioredoxin reductase 1; hit rate 1% among 390,000; O89049; Potency, µM (series often up to 114 µM), actives largely listed as inhibitors; AID 588453; recombinant rTrxR1, NADPH fluorescence consumption, selenite substrate; also: nearly all actives have a fitted effect of over 65% in size
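Rat TrxR1 (90 nM in the dispensed reagent) was pre-reduced with 400 uM NADPH for 5 min at room temperature, then incubated with compound for 15 min. After 400 uM selenite was added, NADPH fluorescence (Ex 340/Em 450 nm) was followed for 8 min.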
FBPA coupling cs: coupling enzyme interference in Giardia aldolase counter-screen | coupling enzyme system counterscreen, AmpLite Red fluorescence | hit rate 0.67% among 290,000 | activity change, negative = inhibition, % at 58.2 µM, hits read low; in the data active = activity change below about -30%
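Final compound at 57.5 uM, incubated 10 min at RT with coupling enzyme reagent (glyceraldehyde-3-phosphate), then 20 min with substrate and AmpLite Red detection. Fluorescence read at 525/598 nm; tests interference with the coupling assay, not aldolase inhibition.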
TrxR1 substrate: rat thioredoxin reductase 1 substrate activity; Potency, µM (titrated, usually from 114 µM); purified TrxR1 substrate turnover, NADPH consumption readout; O89049; hit rate 0.01% among 390,000; also: nearly all actives have a fitted effect of over 50% in size
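Rat TrxR1, dispensed at 90 nM, was prereduced with 400 uM NADPH (final) for 5 min at ~22 deg C, then incubated with compound 15 min before 400 uM selenite. A first-read NADPH fluorescence drop versus no-compound background flagged substrates.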
VP16 counter: counter-screen for ROR gamma inhibitors: Gal4-VP16 reporter; hit rate 3.5% among 310,000; Potency, µM (titrated, usually from 53.6 µM), hits mostly inhibitors; Drosophila S2 Gal4-VP16 UAS-luciferase, luminescence, 20 h;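 also: Gal4-VP16 expression switched on by copper sulfate through the metallothionein promoter; nearly all actives have a fitted effect of over 50% in size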
RORgamma inh: blocks mouse ROR gamma transcriptional activity | P51450 | Drosophila S2 Gal4-RORgamma UAS-luciferase reporter, 20 h | Potency, µM (series often up to 53.6 µM), usual class: inhibitors | hit rate 5.4% among 310,000; also: nearly all actives have a fitted effect of over 60% in size
Target sequence (P51450 whole entry, looked up, the tested form may be a part): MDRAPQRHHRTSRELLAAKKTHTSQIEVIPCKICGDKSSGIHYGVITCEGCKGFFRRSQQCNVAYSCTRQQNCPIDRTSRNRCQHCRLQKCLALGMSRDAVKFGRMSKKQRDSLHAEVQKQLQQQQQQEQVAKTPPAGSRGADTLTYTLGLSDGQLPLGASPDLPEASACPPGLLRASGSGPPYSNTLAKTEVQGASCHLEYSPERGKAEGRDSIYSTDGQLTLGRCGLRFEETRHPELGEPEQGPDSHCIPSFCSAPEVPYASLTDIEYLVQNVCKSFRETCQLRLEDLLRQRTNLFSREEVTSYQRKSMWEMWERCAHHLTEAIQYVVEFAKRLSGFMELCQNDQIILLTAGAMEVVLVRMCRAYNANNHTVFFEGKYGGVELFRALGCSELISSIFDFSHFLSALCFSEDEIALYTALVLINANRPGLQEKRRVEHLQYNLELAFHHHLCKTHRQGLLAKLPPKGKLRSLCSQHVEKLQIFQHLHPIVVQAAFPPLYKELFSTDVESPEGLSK
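Read-out: Photinus luciferase luminescence; inhibitors lower reporter signal. Insect Schneider cells with Gal4-ROR gamma fusion under metallothionein promoter, UAS reporter; 700 uM final copper sulfate induction, 20 hr, ambient temperature.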
GALK inh: inhibitors of human galactokinase; hit rate 0.007% among 270,000; P51570; Potency, µM (titrated, usually from 57.5 µM), hits mostly inhibitors; AID 1868; Purified GALK, Kinase-Glo residual ATP luminescence
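ATP-depletion format; final 35 uM ATP, 100 uM D-galactose, 5 nM enzyme; pH 8.0 HEPES/Mg2+ buffer; 60 min RT; luminescence read 10 min after detection reagent.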
Of the large screens only hits and unclear results are named; the others gave an inactive call. This is a sample that favours compounds with a hit; in the whole collection about 5.9% have one here. Unless noted, calls follow the shape of the dose curve; as a rule, active = well fitted curve in the direction sought with a large enough effect; inconclusive = small, poorly fitted or top-dose-only effect, or another doubt; inactive = no such curve, though single readings can be large; an effect the other way counts as inactive or inconclusive.

Cc1ccc2oc(/N=C(\N)NC(=O)C3CC3)nc2c1	VP16 counter inconclusive, RORgamma inh 7.08µM
COc1cc(OC)c([N+](=O)[O-])cc1/C=N/NC(=O)c1ccncc1	FBPA coupling cs -42, TrxR1 substrate inconclusive
C/C(=N\NC(=O)c1ccncc1)c1cc2ccccc2oc1=O	TrxR1 inh inconclusive, VP16 counter 13µM, RORgamma inh 7.9µM
Cc1ccccc1CNC(=O)CN1C(=O)C2CCCCN2c2ccc(C(=O)N3CCCC3)cc21 (configuration not stated)	none (no result: FBPA coupling cs, VP16 counter, RORgamma inh, GALK inh)
O=C(/C=C/c1ccco1)Nc1scc(-c2ccccc2)c1C(=O)O	TrxR1 inh inconclusive, VP16 counter inconclusive, RORgamma inh 10µM
COc1ccccc1C(=O)C1CCCN(C(=O)c2ccc(C(C)=O)s2)C1 (configuration not stated)	none (no result: FBPA coupling cs)
Cc1ccc(NC(=O)CS(=O)Cc2nc(-c3ccc(C)cc3)oc2C)cc1 (configuration not stated)	none
c1cc2c3c(cccc3c1)C(N1CCOCC1)=N2	FBPA coupling cs -51
O=c1c(C(c2ccc(O)cc2)c2c(O)nc3n(c2=O)CCS3)c(O)nc2n1CCS2	TrxR1 inh 3.2µM
Cc1cc(/C=C2/C(=O)NN(c3ccccc3)C2=O)c(C)n1-c1cccc(O)c1	VP16 counter 16µM, RORgamma inh inconclusive
CCn1c(SC(C)C(=O)O)nc2sc3c(c2c1=O)CCC3 (configuration not stated)	VP16 counter 7.1µM, RORgamma inh 5.6µM
COC(=O)CC1C(=O)NCCN1C(=O)CSc1nc2ccccc2o1 (configuration not stated)	none
CN(c1ccccc1)S(=O)(=O)c1ccc(C(=O)Nc2nccs2)cc1	VP16 counter inconclusive
CS(=O)(=O)N(CC(=O)N1CCOCC1)c1cccc([N+](=O)[O-])c1	none
CC(C)COc1ccc(C(=O)OCCN2CCCCC2)cc1	none
CCc1ccc(NC(=S)N2CCN(c3cccc(C(F)(F)F)c3)CC2)cc1	VP16 counter 35.5µM, RORgamma inh 12.6µM
COc1ccc(C(=O)Nc2ccc3oc(-c4cc(Cl)ccc4Cl)nc3c2)cc1Br	none (no result: FBPA coupling cs, VP16 counter, RORgamma inh, GALK inh)
N#Cc1cc(-c2ccccc2)nn1-c1ccccc1	TrxR1 inh inconclusive, FBPA coupling cs -41
CC[C@@H](C)[C@H](CN[C@H](CNC)C(C)C)NC[C@@H](C)c1ccc(CC(C)C)cc1	VP16 counter inconclusive, RORgamma inh 10µM (no result: GALK inh)
COc1ccc(OC)c(NC(=O)CSC2=Nc3ccccc3C3=NC(CCC(=O)NCCc4ccccc4)C(=O)N23)c1 (configuration not stated)	none (no result: FBPA coupling cs, VP16 counter, RORgamma inh, GALK inh)
Cc1ccc(NS(=O)(=O)c2cccc(C(=O)N3CCN(c4ncccn4)CC3)c2)cc1	none (no result: FBPA coupling cs, VP16 counter, RORgamma inh, GALK inh)
COc1ccc(-n2c(C)cc(C(=O)CCl)c2C)cc1	TrxR1 inh inconclusive, VP16 counter inconclusive, RORgamma inh 13µM
CC(=O)Nc1nc(-c2ccccc2)nc(C)c1C(C)=O	none
COc1ccc(Cn2c(/C=C/c3ccccc3)nc3ccccc32)cc1	VP16 counter inconclusive, RORgamma inh 7.08µM
Cc1cccc(-n2ccnc2SCC(=O)Nc2ccc3c(c2)OCCO3)c1	none
CCCCCCc1cc2cc(S(=O)(=O)c3ccc(Cl)cc3)c(=O)oc2cc1O	VP16 counter 20µM, RORgamma inh inconclusive (no result: GALK inh)
COc1ccc(/C=C2\CC/C(=C\c3ccc(OC)c(OC)c3)C2=O)cc1OC	TrxR1 substrate inconclusive, VP16 counter 16µM, RORgamma inh 2.2µM
COc1ccc(/C=C/C(=O)Oc2ccc(/C=N/NC(=O)c3ccccc3)cc2)cc1OC	none
CCc1nnc2c3ccccc3nc(Nc3ccc(F)cc3C)n12	none (no result: FBPA coupling cs, VP16 counter, RORgamma inh, GALK inh)
Cc1ccsc1C(=O)Nc1nccs1	VP16 counter inconclusive, RORgamma inh 11.2µM
CC1(C)OC(=O)C(=Cc2ccc(-c3ccc(Cl)c(C(=O)O)c3)o2)C(=O)O1	TrxR1 inh inconclusive
N/C(=N\OCC(=O)Nc1ccc(F)c(Cl)c1)c1ccccc1	none (no result: FBPA coupling cs, VP16 counter, RORgamma inh, GALK inh)
N#CC1=C(N)Oc2n[nH]c(-c3cccs3)c2C1c1ccncc1 (configuration not stated)	none
O=C(NC(=S)Nc1ccc(N2CCOCC2)cc1)c1ccco1	TrxR1 inh inconclusive, RORgamma inh inconclusive
Cc1ccc2c(c1)c1c3n2CCN=C3CCC1	VP16 counter inconclusive, RORgamma inh 11µM
